Laboratory results reported in PubChem BioAssay (NCI).
About 79,000 compounds went through this panel and 15% of them were active in at least one assay; those are over-represented in the sample as a whole. Cut-off read from the data, not from the text of the source: active = growth inhibition above about 70%; inactive = the rest.

Columns and labels:
[1] = NCI Yeast Anticancer Drug Screen. Data for the rad50 strain (AID 155);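 note: 0% = growth of vehicle-only cultures of the same strain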; conditions: S. cerevisiae rad50 strain growth inhibition; at 50.0 µM; stronger effect = higher value
Summary of the method: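 Compounds were tested on a yeast strain with an engineered DNA damage repair alteration; the reported value is growth inhibition normalised to vehicle treatment.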

[2] = NCI Yeast Anticancer Drug Screen. Data for the mec2-1 strain (AID 157); conditions: S. cerevisiae mec2-1 strain, at 50.0 µM, stronger effect = higher value
Summary of the method: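 Growth inhibition is read against vehicle-treated controls after compound exposure of the mec2-1 yeast strain, which is defective in DNA damage repair or cell cycle control.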

[3] = NCI Yeast Anticancer Drug Screen. Data for the sgs1 mgt1 strain (AID 161);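 note: 0% = growth of cultures given vehicle only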; conditions: S. cerevisiae sgs1 mgt1 strain, at 50.0 µM, stronger effect = higher value
Summary of the method: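 This yeast growth screen uses a strain with defined DNA-repair lesions; compound-treated growth is compared with vehicle-treated growth.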

[4] = NCI Yeast Anticancer Drug Screen. Data for the cln2 rad14 strain (AID 165);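 note: 0% = growth equal to vehicle treated cultures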; conditions: S. cerevisiae cln2 rad14 strain, at 50.0 µM, stronger effect = higher value
Summary of the method: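 Growth inhibition, relative to vehicle-treated controls, is the read-out. The test organism is a yeast strain with defined genetic alterations, cln2 rad14.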

[5] = NCI Yeast Anticancer Drug Screen. Data for the bub3 strain (AID 167); conditions: S. cerevisiae bub3 mutant strain, at 50.0 µM, stronger effect = higher value
Summary of the method: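 Growth of a checkpoint-deficient yeast mutant is measured after compound exposure. Values represent inhibition relative to vehicle.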

[6] = NCI Yeast Anticancer Drug Screen. Data for the mlh1 rad18 strain (AID 175); conditions: S. cerevisiae mlh1 rad18 strain growth inhibition; at 50.0 µM; stronger effect = higher value
Summary of the method: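 Cells of a genetically altered yeast strain, deficient in DNA damage repair, were treated with compound. Their growth was then compared with that of vehicle-treated cultures to give inhibition.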

Measured: growth inhibition

COc1ccc(C(Cc2ccccc2)Nc2ccccc2)cc1 (configuration not stated)
inactive: [1] 4.1% | [2] -6.7% | [3] 28.6% | [4] -17% | [5] -0.95% | [6] -1.2%

CN1CCC(O)(c2ncc(Br)c3ccccc23)CC1
inactive: [1] 17.1% | [2] -7.8% | [3] 24.9% | [4] 10.8% | [5] 11.2% | [6] 39.6%

CC(=O)[C@H]1CC[C@@H]2[C@]1(C)CC1OC13[C@@]21C=C[C@@]2(CC(=O)CC[C@]32C)C2C(=O)OC(=O)C21 (some centres not stated)
inactive: [1] 17.6% | [2] 4.45% | [3] 40.8% | [4] 18.5% | [5] 3.95% | [6] 22.9%

CCOC(=O)Oc1ccc(C(=O)Oc2cc(Cl)c(Cl)cc2Cl)cc1OC
inactive: [1] 3.9% | [2] 4.7% | [3] 3.25% | [4] 18% | [5] -13.9% | [6] 7%

CC(C)C1C(O)C23CCC4C(C)(CO)CCCC4(C)C2CC13 (configuration not stated)
inactive: [1] -7.15% | [2] -6.85% | [3] -22.6% | [4] -15.4% | [5] -24.1% | [6] -8.75%

CCCCNC(=S)/N=C/c1c(O)cc(C)oc1=O
inactive: [1] -16.6% | [2] -25.9% | [3] -24.1% | [4] 2.25% | [5] -14.6% | [6] 2.75%

Nc1ccn(CCO)c(=O)n1
inactive: [1] -3.95% | [2] 2.05% | [3] -23.2% | [4] -0.8% | [5] -5.3% | [6] -7.95%

O=C(/C=C/c1ccccc1)SCc1ccccc1
inactive: [1] -2.9% | [2] 14% | [3] 11.2% | [4] -2.1% | [5] -4.75% | [6] 2.35%

Cc1cc2c(cc1C)NS(=O)(=O)N2
inactive: [1] 18.4% | [2] 10.4% | [3] 7.25% | [4] -21.7% | [5] 4.9% | [6] 7.35%

N=C1CCCC1C(=S)SCCC(N)=O (configuration not stated)
inactive: [1] -11.8% | [2] -30.2% | [3] -51.5% | [4] 6.8% | [5] -30.8% | [6] 6.15%

COC(=O)C(C)(N)Cc1ccc(O)c(C)c1 (configuration not stated)
inactive: [1] 3.6% | [2] 10.8% | [3] 0.5% | [4] -10.3% | [5] -4.05% | [6] -9.9%

O=c1cc(C(Br)(Br)Br)[nH]c2ccccc12
inactive: [1] 19.4% | [2] 3.25% | [3] 9.45% | [4] -5.7% | [5] 4.55% | [6] 18%

Cc1ncc([N+](=O)[O-])n1CCN(C)CCCCn1ccnc1[N+](=O)[O-]
inactive: [1] -0.3% | [2] -1.2% | [3] -5% | [4] -3.75% | [5] 7.7% | [6] -57.9%

NNC(=O)c1ccccc1O
inactive: [1] 36% | [2] 14.4% | [3] 15.5% | [4] -12.3% | [5] 13.4% | [6] 62%

CN(C)S(=O)(=O)Oc1ccccc1N
inactive: [1] 5.9% | [2] -4.5% | [3] 20.9% | [4] 18.7% | [5] -5.15% | [6] 15.8%

O=C(/C=C/c1ccccc1)Nc1cc(Cl)ccc1Cl
inactive: [1] 4.75% | [2] 26.1% | [3] 22.6% | [4] -7.3% | [5] 31.8% | [6] 17.6%

CC(C)(C)C1=NNC(c2ccccc2)C1 (configuration not stated)
inactive: [1] 5.25% | [2] -3.75% | [3] -14.7% | [4] 5.5% | [5] -1.25% | [6] 12.6%

c1ccc(CNc2ccccc2)cc1
inactive: [1] 3.6% | [2] -29.5% | [3] -24.4% | [4] 12.1% | [5] -18.9% | [6] -2.1%

O=C1c2ccccc2NC(c2cc(Cl)cc(Cl)c2O)N1CCc1ccccn1 (configuration not stated)
inactive: [1] 8.05% | [2] -21.9% | [3] -14.4% | [4] 14.7% | [5] -25.1% | [6] -11.9%

CN(C)C(=O)C1C2CCC(C3CC32)C1C(=O)N(C)C (configuration not stated)
inactive: [1] 22.9% | [2] 11.8% | [3] 37.2% | [4] 24.4% | [5] 24.6% | [6] 23.4%

O=C(O)/C=C/c1ccc(Oc2ccccc2C(=O)O)o1
inactive: [1] -3.45% | [2] -7.15% | [3] 5.05% | [4] 2.3% | [5] -1.2% | [6] -2.25%

Cc1cc(N(CCC#N)CCC#N)ccc1N=Nc1cccc(C(=O)O)c1
inactive: [1] -40.4% | [2] -33.8% | [3] -10% | [4] -16.4% | [5] -33.8% | [6] -27.1%

Cc1ccc(C(=O)CSC2=NCCN2)cc1Cl
inactive: [1] -9.75% | [2] -21.8% | [3] -12.6% | [4] -2.2% | [5] -11.9% | [6] 19.2%

CCOC(=O)/C(C#N)=C/c1ccc(O)c(OC)c1
inactive: [1] 30.4% | [2] -8.5% | [3] 4.95% | [4] 14.5% | [5] 12.6% | [6] 23.3%

COC(=O)CN(c1c(C)cc(C)c(N)c1C)S(=O)(=O)c1ccccc1
inactive: [1] 0.2% | [2] 15.9% | [3] 4.65% | [4] 5.4% | [5] -11.3% | [6] -25.3%

CC(C)CCOC(=O)c1ccccc1OC(=O)Nc1ccc(Cl)cc1[N+](=O)[O-]
inactive: [1] -18.9% | [2] -16.3% | [3] -20.4% | [4] -41.4% | [5] 0.05% | [6] -11.3%

CC(=O)N(C(C)=O)C(CS)C(=O)O (configuration not stated)
inactive: [1] 4.1% | [2] -11.8% | [3] 2.85% | [4] 14.8% | [5] 9.05% | [6] 2.6%

O=C(Nc1ccc(Cl)c(Cl)c1)Oc1ccc2ccccc2c1
inactive: [1] 13.4% | [2] 24.9% | [3] 34.5% | [4] -0.35% | [5] 4.1% | [6] 61.1%

O=C1CCC(N2C(=O)C3CCCCC3C2=O)C(=O)N1 (configuration not stated)
inactive: [1] -0.2% | [2] 12.3% | [3] 18.9% | [4] 1.7% | [5] 8.5% | [6] -14.5%

O/N=C/c1ccc(Cc2ccccc2)o1
inactive: [1] 15.7% | [2] 19.6% | [3] 11.2% | [4] -18.8% | [5] -11.3% | [6] 25.9%

CCOC(=O)CN1C(=O)C(=O)N(c2ccc(OC)c3ccccc23)C1=O
inactive: [1] -46.1% | [2] -17.2% | [3] -54.7% | [4] -40% | [5] -1.3% | [6] -27.6%

Cc1ccc2ccccc2c1Br
inactive: [1] -4.55% | [2] -0.85% | [3] 1.6% | [4] -14.8% | [5] -3.2% | [6] -8.55%

CCOC(=O)c1nc[nH]c1C(=O)OCC
inactive: [1] 17.5% | [2] -7.25% | [3] -6.1% | [4] 11% | [5] -1.35% | [6] 12%

O=C(O)C(O)(O)C(O)(O)C(=O)O
inactive: [1] 6.35% | [2] -22.6% | [3] -4% | [4] 4.85% | [5] -5.85% | [6] -10.4%

O=C(c1ccccc1)C1C(c2ccccc2)SC(c2ccccc2)CC1(O)c1ccccc1 (configuration not stated)
inactive: [1] 24.1% | [2] 1.8% | [3] 11.5% | [4] 16.9% | [5] -3.45% | [6] 13.3%

O=c1cnn2c(n1)sc1ccc3ccccc3c12
inactive: [1] -11.8% | [2] -0.9% | [3] -15.4% | [4] 0.65% | [5] 26.5% | [6] 40.4%

CCN(CC)CC(O)c1ccc2c(ccc3ccccc32)c1 (configuration not stated)
inactive: [1] 12.5% | [2] -5% | [3] 9.2% | [4] -32% | [5] -3.45% | [6] 12%
